According to publication PMC7862700, “An all-to-all approach to the identification of sequence-specific readers for epigenetic DNA modifications on cytosine”:

How the values were obtained:
Assay in all cases: DAPPL (digital affinity profiling via proximity ligation, sequencing); 10 mM Tris-HCl pH 7.5, 50 mM NaCl, 1 mM DTT, 4% glycerol, room temperature, 30 min; GST-TFs on glutathione beads, 16-mer random dsDNA library, 0.1% formaldehyde crosslink after washing; high values mean tight binding
Settings in all cases: protein: recombinant; tags: N-terminal GST; dsDNA, one strand shown
ELK4 = target: T1, ELK4 (Homo sapiens, UniProt P28324-2 1-405)
T1 sequence: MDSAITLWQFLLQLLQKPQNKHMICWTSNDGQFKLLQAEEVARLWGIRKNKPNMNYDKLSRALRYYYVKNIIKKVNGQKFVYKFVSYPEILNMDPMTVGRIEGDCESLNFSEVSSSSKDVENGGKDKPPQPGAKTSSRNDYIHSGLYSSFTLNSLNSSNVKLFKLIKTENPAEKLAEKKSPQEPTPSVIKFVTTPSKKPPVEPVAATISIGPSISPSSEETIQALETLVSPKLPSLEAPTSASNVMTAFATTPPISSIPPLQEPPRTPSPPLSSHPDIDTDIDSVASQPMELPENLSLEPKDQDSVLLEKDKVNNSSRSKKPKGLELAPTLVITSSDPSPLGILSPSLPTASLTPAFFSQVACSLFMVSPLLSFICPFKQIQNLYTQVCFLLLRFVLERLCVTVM
Method in brief: (§1)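 Sequencing on an Illumina NextSeq500 followed washing, crosslinking with 0.1% formaldehyde, proximity ligation (BsaI/T4 ligase, 1 h, 37 °C) and PCR amplification of pools that had been incubated for 30 min at room temperature with 200 nmole of a random double-stranded 16-mer DNA library in Tris/NaCl/DTT/glycerol buffer. Each pool held DNA-barcoded human transcription factors, expressed in yeast as GST fusions and captured on glutathione beads, plus a tag-only sample. Binding signal is a hexamer's read frequency for a factor divided by its frequency in the tag-only sample.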

ELF3 = target: T2, ELF3 (Homo sapiens, UniProt P78545 1-371)
T2 sequence: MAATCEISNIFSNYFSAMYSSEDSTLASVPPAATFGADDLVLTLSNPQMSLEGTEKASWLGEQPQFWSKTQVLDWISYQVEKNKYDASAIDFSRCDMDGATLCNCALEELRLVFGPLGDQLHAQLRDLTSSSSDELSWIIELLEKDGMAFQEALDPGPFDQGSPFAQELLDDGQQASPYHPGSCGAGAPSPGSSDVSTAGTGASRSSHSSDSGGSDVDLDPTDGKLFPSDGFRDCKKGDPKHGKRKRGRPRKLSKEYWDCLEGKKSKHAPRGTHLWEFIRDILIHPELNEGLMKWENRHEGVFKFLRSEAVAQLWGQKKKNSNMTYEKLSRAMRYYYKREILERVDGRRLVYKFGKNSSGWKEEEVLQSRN
Method in brief: as §1

ETV1 = ETV1 (Homo sapiens, UniProt P50549 1-477)
ETV1, sequence (P50549 whole entry): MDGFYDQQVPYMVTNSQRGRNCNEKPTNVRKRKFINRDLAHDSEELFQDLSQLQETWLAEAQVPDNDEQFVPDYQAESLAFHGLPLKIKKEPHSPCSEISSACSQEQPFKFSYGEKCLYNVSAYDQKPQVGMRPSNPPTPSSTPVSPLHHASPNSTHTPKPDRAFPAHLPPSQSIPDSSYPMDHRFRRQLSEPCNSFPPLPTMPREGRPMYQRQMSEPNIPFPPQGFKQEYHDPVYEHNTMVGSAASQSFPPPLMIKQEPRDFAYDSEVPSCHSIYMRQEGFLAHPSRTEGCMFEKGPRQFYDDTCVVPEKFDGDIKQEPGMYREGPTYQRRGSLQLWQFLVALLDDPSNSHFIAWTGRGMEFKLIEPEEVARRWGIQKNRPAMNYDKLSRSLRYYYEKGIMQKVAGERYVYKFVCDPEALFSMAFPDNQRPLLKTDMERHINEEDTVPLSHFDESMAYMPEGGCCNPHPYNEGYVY
Method in brief: as §1

ERF = target: T3, ERF (Homo sapiens, UniProt P50548 1-548)
T3 sequence: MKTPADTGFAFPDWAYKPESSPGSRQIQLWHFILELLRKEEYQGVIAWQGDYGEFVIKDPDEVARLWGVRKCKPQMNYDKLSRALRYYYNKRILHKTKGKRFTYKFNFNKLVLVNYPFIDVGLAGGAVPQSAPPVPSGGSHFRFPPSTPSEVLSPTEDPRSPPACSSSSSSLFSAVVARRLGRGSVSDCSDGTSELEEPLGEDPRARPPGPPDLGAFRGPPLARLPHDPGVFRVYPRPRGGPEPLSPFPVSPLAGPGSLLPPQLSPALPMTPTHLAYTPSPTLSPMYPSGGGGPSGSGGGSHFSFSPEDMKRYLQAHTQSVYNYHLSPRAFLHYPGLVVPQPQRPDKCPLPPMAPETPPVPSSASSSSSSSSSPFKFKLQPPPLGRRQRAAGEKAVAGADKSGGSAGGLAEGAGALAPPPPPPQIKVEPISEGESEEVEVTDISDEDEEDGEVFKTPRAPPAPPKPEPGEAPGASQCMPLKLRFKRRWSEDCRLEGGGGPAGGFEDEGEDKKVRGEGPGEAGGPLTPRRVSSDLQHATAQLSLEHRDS
Method in brief: as §1

ETV3L = target: T4, ETV3L (Homo sapiens, UniProt Q6ZN32 1-361)
T4 sequence: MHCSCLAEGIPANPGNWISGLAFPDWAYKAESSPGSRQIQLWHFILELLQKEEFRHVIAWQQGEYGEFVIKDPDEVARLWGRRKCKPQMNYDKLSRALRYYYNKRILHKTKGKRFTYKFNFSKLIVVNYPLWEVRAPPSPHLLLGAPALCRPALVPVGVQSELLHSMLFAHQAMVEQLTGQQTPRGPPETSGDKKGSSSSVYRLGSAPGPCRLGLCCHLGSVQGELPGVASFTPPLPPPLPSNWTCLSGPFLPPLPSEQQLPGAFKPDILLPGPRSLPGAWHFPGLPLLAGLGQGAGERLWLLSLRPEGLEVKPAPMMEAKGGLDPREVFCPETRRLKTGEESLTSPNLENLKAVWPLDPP
Method in brief: as §1

ETS2 = target: T5, ETS2 (Homo sapiens, UniProt P15036 1-469)
T5 sequence: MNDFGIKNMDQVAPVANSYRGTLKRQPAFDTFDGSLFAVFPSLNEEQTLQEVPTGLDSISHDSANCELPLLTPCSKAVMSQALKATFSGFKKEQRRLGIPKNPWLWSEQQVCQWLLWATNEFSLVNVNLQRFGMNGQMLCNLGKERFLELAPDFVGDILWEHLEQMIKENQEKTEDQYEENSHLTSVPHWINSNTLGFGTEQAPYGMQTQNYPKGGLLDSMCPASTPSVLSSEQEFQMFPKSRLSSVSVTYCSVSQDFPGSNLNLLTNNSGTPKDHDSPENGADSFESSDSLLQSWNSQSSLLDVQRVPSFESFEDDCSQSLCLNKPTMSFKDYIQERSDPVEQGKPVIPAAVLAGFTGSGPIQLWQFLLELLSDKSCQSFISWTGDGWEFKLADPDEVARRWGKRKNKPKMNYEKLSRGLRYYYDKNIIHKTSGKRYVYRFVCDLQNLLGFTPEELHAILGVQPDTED
Method in brief: as §1

ETV7 = target: T6, ETV7 (Homo sapiens, UniProt Q9Y603 1-341)
T6 sequence: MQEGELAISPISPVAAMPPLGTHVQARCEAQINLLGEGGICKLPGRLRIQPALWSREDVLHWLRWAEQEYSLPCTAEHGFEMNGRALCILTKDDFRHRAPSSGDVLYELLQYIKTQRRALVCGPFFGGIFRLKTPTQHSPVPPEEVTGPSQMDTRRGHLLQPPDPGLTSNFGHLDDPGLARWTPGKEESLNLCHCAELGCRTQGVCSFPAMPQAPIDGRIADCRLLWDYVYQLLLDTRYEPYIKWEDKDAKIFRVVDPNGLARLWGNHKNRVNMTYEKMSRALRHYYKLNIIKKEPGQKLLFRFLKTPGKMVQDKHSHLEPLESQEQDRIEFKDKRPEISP
Method in brief: as §1

ELF5 = target: T7, ELF5 (Homo sapiens, UniProt Q9UKW6-2 1-255)
T7 sequence: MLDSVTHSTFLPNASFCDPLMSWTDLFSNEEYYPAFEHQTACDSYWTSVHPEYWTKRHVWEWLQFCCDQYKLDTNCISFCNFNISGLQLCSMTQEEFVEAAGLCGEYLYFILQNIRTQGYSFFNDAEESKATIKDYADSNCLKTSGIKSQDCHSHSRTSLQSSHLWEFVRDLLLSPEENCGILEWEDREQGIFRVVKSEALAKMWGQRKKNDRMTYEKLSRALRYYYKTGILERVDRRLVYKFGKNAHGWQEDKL
Method in brief: as §1

ETV3 = target: T8, ETV3 (Homo sapiens, UniProt P41162-2 1-143)
T8 sequence: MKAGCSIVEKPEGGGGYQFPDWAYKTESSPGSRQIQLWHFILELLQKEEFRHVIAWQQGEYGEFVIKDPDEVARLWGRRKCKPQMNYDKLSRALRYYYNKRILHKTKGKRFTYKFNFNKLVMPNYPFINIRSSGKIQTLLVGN
Method in brief: as §1

ETV6 = ETV6 (Homo sapiens, UniProt P41212 1-452)
ETV6, sequence (P41212 whole entry): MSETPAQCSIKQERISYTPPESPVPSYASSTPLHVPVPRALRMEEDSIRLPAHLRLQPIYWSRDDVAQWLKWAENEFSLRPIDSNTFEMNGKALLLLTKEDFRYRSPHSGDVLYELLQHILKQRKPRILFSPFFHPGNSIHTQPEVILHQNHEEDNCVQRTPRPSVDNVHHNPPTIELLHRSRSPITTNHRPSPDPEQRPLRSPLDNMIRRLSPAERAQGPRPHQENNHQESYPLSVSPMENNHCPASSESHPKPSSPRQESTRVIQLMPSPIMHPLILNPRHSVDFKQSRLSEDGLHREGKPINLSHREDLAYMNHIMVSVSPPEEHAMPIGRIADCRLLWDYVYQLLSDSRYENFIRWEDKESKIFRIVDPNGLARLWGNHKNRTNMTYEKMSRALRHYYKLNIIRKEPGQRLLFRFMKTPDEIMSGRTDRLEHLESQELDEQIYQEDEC
Method in brief: as §1

GTTTGC was tested, and the binding signal (ELK4) was 1.17 fold enrichment (6-mer frequency, TF over GST control), the binding signal (ELF3) was 1.23 fold enrichment (6-mer frequency, TF over GST control) and the binding signal (ETV1) was 1.14 fold enrichment (6-mer frequency, TF over GST control). The binding signal (ERF) was 1.1 fold enrichment (6-mer frequency, TF over GST control), the binding signal (ETV3L) was 1.05 fold enrichment (6-mer frequency, TF over GST control) and the binding signal (ETS2) was 1.08 fold enrichment (6-mer frequency, TF over GST control). For the same sequence, the binding signal (ETV7) was 1.01 fold enrichment (6-mer frequency, TF over GST control), the binding signal (ELF5) was 1.07 fold enrichment (6-mer frequency, TF over GST control) and the binding signal (ETV3) was 1.1 fold enrichment (6-mer frequency, TF over GST control). For the same sequence, the binding signal (ETV6) was 1.02 fold enrichment (6-mer frequency, TF over GST control).
